Data on 50 compounds can be found in PubChem BioAssay AID485364 (National Center for Advancing Translational Sciences (NCATS), 2010).

Molecules are shown by their SMILES. The whole screen tested about 360,000 compounds, of which about 11,000 (3.1%) were called active. Roughly 4% stayed inconclusive and do not appear here. Only a selection was taken, and actives are over-represented in it overall. A number with no mark means an inactive call. Calls come from the whole dose curve; as a rule, active = well fitted inhibition curve with a large enough effect; inconclusive = small, poorly fitted or top-dose-only effect; inactive = no such curve, though single readings can be large or run the other way.
% is set by controls: 0 for no effect and ±100 for the full control effect; potency is the fitted concentration of half-maximal effect.

In the experiment the target is Schistosoma mansoni thioredoxin glutathione reductase (TGR) (UniProt Q962Y6). The experiment can be described thus: qHTS Assay for the Inhibitors of Schistosoma Mansoni Peroxiredoxins. Note: nearly all actives have a fitted effect of over 60% in size. Conditions: purified TGR, DTNB reduction, TNB absorbance 405 nm; series mostly up to 114 µM; activity change, negative = inhibition: at the top concentration. The method in brief:
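First, TGR (20 nM dispensed) and NADPH were mixed with compound. Second, a 15 min room-temperature incubation followed. Third, further NADPH and then DTNB were added to start the reaction. Finally, TNB absorbance was monitored kinetically.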
For orientation: Quantitative high-throughput screening tests each substance at several concentrations.
On to `Cc1ccc(CNC(=O)c2c(O)nc3c(C)cccn3c2=O)cc1`, for which the “activity change, negative = inhibition” value was 1.88%.

For `CN(C)CCCn1c(-c2ccc(Cl)cc2)csc1=Nc1ccccc1`, the “activity change, negative = inhibition” value was 9.1%.

For `Cc1ccccc1Nc1nn2c(=O)c3ccc(C(=O)NCCc4ccc(Cl)cc4)cc3nc2s1`, the “activity change, negative = inhibition” value is -12.3%.

Regarding `COc1ccc(CCNc2nc(-c3ccc(Cl)cc3)cc(C(F)(F)F)n2)cc1OC`, the “activity change, negative = inhibition” value is 0.381%.

In the case of `COc1ccc(N2C(=O)/C(=C/c3ccco3)C(=O)NC2=S)cc1`, the Potency is 14.1 µM (active).

As to `CCOc1ccc(N(Cc2ccccc2)C(=O)c2nc(S(C)(=O)=O)ncc2Cl)cc1`, the Potency was 8.91 µM (active).

For `O=C(NCc1ccco1)C1CCCN(S(=O)(=O)c2cnc[nH]2)C1` (stereo not given), the “activity change, negative = inhibition” value is 0%.

For the compound `COc1ccc(-c2csc(NC3OC(=O)c4ccccc43)n2)cc1` (stereo not given), the Potency is 5.62 µM (active).

Regarding `CC(C)N(Cc1nnc(-c2ccccc2Br)o1)C(=O)c1cc(Cl)nc2ccccc12`, the “activity change, negative = inhibition” value was -0.676%.

Consider `CCOc1ccc(NC(=O)c2c(NCc3cccc(OC)c3OC)sc3c2CCC3)cc1`, for which the “activity change, negative = inhibition” value is -3.15%.

On to `FC(F)(F)c1cc(Nc2nc3ccccc3c3nncn23)ccc1Cl`, for which the “activity change, negative = inhibition” value was -2.28%.

Turning to `COc1ccc(C2C(=O)N(C3CCCCCC3)CC(=O)N2CCc2ccc(Cl)cc2)cc1OC` (stereo not given), the “activity change, negative = inhibition” value is 8.56%.

With `CCCCN(CC)C(=O)c1ccc2c(c1)OCO2`, the “activity change, negative = inhibition” value was 24.1%.

`COC(=O)c1cc2occc2n1Cc1nc(-c2ccc(C)cc2)oc1C`: the “activity change, negative = inhibition” value was -25.2%.

As for `COc1ccc2c(c1)c(N1CCCC1=O)c(C(=O)Nc1ccc(OC)c(Cl)c1)n2C`, the “activity change, negative = inhibition” value is 7.32%.

On to `O=C(Cn1cc(SCc2cccc(Cl)c2)c2ccccc21)N1CCCCC1`, for which the “activity change, negative = inhibition” value is 8.64%.

For the compound `CC(C)NS(=O)(=O)c1ccc(NC(=O)c2cccnc2)cc1`, the “activity change, negative = inhibition” value was 0%.

`CCCN(C(=O)Cn1cc(S(=O)(=O)N2CCN(c3ccccc3F)CC2)c2ccccc2c1=O)c1cccc(C)c1`: the “activity change, negative = inhibition” value was -0.645%.

With `O=C(O)c1ccc(S(=O)(=O)N2CCC(Cc3ccccc3)CC2)cc1`, the “activity change, negative = inhibition” value is 5.48%.

As for `CCOC(=O)c1[nH]c(C)c(CCC(=O)N2CCN(c3ccccc3)CC2)c1C`, the “activity change, negative = inhibition” value is 7.18%.

With `Cc1ccsc1CN(C(=O)c1oc2ccc(Br)cc2c1C)C1CCS(=O)(=O)C1` (stereo not given), the “activity change, negative = inhibition” value is 17.6%.

Regarding `COc1ccc(C2CC(c3cccs3)=NN2c2ccc(F)cc2)cc1OC` (stereo not given), the Potency was 56.2 µM (active).

Turning to `CCC(=NCCCO)c1c(O)n(-c2ccc(OC)cc2)c(=O)[nH]c1=O`, the “activity change, negative = inhibition” value is -4.2%.

Regarding `COc1ccc(CN(C)C(=O)c2cc(-c3ccc(C)cc3C)nc3ccccc23)c(OC)c1OC`, the “activity change, negative = inhibition” value is -1.05%.

Regarding `O=S(=O)(c1ccc(Cl)cc1)c1nc(-c2ccco2)oc1N1CCCCC1`, the Potency is 14.1 µM (active).

Regarding `COc1cc(/C=N/Nc2ccc(C)cc2)cc(Br)c1O`, the Potency was 10 µM (active).

On to `COc1ccc(CCNC(=O)Cn2c(=O)cc(C(F)(F)F)c3c(C)nn(C)c32)c(OC)c1`, for which the “activity change, negative = inhibition” value is 3.9%.

With `O=C(CCS(=O)(=O)c1cc(Br)cc2c1N(C(=O)C1CC1)CC2)Nc1ccc(C(F)(F)F)cc1`, the “activity change, negative = inhibition” value is -5.59%.

With `CCCCNC(=O)CSc1nc2cc3c(cc2c(=O)n1CCCCCC(=O)NCc1ccc2c(c1)OCO2)OCO3`, the “activity change, negative = inhibition” value is -5.38%.

As for `O=C(Nc1ccc(Br)cc1)c1cc2nc(-c3ccccc3)cc(-c3ccccc3)n2n1`, the “activity change, negative = inhibition” value was 6.76%.

In the case of `Cc1nc(CN2CCN(C(=O)CCc3nnc(Cc4c[nH]c5ccccc45)o3)CC2)cs1`, the Potency was 39.8 µM (active).

On to `Cc1cc(/C=C2\SC(=Nc3ccc(N4CCOCC4)cc3)N(C)C2=O)c(C)n1-c1cccnc1`, for which the “activity change, negative = inhibition” value is -22.7%.

`CCOc1ccccc1NC(=O)CCc1nnc2ccc(NCc3ccco3)nn12`: the “activity change, negative = inhibition” value is -19.5%.

With `COc1ccc(Br)c2c1C(=O)CC2`, the Potency is 35.5 µM (active).

Take `O=C(CSc1nccn1-c1ccc(F)cc1)Nc1cccc2ccccc12`: the Potency result is “inactive”.

Consider `O=C1CCCC(O)=C1N=Nc1ccc(S(=O)(=O)N2CCOCC2)cc1`, for which the Potency is 44.7 µM (active).

Regarding `CCOc1ccc(OCC)c(NC(=O)c2c(C)nn(-c3ccccc3)c2-n2cccc2)c1`, the “activity change, negative = inhibition” value was -1.29%.

For the compound `CC(C)C(=O)NC(=S)Nc1ccccc1F`, the “activity change, negative = inhibition” value was -28.6%.

Take `O=C(CSc1nccn1C1CCCC1)Nc1cc(C(F)(F)F)ccc1Cl`: the “activity change, negative = inhibition” value is 6.6%.

Turning to `CCOc1ccccc1NC(=O)CCn1cnnn1`, the “activity change, negative = inhibition” value was -2.07%.

Regarding `O=c1n(Cc2cccc(C(F)(F)F)c2)c2ccccc2c2nc(-c3ccccc3)nn12`, the “activity change, negative = inhibition” value is 8.09%.

Consider `Cc1cccc(-c2nnc(SCC(=O)N3CCCc4ccccc43)o2)c1`, for which the “activity change, negative = inhibition” value was 0.677%.

Consider `CCCc1nn2c(=O)cc(COC(=O)c3ccc(NC(=O)COc4ccc(F)cc4)cc3)nc2s1`, for which the “activity change, negative = inhibition” value is 2.97%.

In the case of `CCOc1ccccc1N(CC)C(=O)Nc1cn(C)c(=O)c2ccccc12`, the “activity change, negative = inhibition” value is -2.07%.

For `Cc1cccc2cc(CN(Cc3cccs3)C(=S)NCc3ccco3)c(=O)[nH]c12`, the “activity change, negative = inhibition” value was 5%.

Regarding `O=C(COc1ccccc1Cl)N1N=C(c2cccs2)CC1c1ccco1` (stereo not given), the Potency is 35.5 µM (active).

Regarding `CN(C)c1cccc(C(=O)Nc2nc3ccc(S(=O)(=O)NC(C)(C)C)cc3s2)c1`, the “activity change, negative = inhibition” value was -2.01%.

On to `O=C(CSc1nnnn1-c1ccccc1)NCc1ccco1`, for which the Potency is 79.4 µM (active).

On to `COC(=O)N(NC(=O)C(O)(C(C)C)C(C)C)c1ccccc1`, for which the “activity change, negative = inhibition” value was -2.07%.

Take `O=C(NCc1ccncc1)C(=O)NCc1ccco1`: the “activity change, negative = inhibition” value is -12.9%.
